Assay results as given in the supplement of paper PMC12819154, “High-throughput peptide-centric local stability assay extends protein–ligand identification to membrane proteins, tissues and bacteria” (Nature Structural & Molecular Biology, 2025).

Compound: CN[C@@H]1C[C@H]2O[C@@](C)([C@@H]1OC)n1c3ccccc3c3c4c(c5c6ccccc6n2c5c31)C(=O)NC4 [staurosporine]
Assay: log2 fold change of tryptic peptide abundance, ligand vs vehicle (limited proteolysis) (log2 ratio); higher = more trypsin-susceptible (destabilized)
Settings: ligand concentration: 20 uM; sample: K562 cleared lysate; digestion: 4 min, 22 C (HT-PELSA RT4min, Orbitrap Astral)

Sequence of UniProt Q9UL54 (Q9UL54 whole entry): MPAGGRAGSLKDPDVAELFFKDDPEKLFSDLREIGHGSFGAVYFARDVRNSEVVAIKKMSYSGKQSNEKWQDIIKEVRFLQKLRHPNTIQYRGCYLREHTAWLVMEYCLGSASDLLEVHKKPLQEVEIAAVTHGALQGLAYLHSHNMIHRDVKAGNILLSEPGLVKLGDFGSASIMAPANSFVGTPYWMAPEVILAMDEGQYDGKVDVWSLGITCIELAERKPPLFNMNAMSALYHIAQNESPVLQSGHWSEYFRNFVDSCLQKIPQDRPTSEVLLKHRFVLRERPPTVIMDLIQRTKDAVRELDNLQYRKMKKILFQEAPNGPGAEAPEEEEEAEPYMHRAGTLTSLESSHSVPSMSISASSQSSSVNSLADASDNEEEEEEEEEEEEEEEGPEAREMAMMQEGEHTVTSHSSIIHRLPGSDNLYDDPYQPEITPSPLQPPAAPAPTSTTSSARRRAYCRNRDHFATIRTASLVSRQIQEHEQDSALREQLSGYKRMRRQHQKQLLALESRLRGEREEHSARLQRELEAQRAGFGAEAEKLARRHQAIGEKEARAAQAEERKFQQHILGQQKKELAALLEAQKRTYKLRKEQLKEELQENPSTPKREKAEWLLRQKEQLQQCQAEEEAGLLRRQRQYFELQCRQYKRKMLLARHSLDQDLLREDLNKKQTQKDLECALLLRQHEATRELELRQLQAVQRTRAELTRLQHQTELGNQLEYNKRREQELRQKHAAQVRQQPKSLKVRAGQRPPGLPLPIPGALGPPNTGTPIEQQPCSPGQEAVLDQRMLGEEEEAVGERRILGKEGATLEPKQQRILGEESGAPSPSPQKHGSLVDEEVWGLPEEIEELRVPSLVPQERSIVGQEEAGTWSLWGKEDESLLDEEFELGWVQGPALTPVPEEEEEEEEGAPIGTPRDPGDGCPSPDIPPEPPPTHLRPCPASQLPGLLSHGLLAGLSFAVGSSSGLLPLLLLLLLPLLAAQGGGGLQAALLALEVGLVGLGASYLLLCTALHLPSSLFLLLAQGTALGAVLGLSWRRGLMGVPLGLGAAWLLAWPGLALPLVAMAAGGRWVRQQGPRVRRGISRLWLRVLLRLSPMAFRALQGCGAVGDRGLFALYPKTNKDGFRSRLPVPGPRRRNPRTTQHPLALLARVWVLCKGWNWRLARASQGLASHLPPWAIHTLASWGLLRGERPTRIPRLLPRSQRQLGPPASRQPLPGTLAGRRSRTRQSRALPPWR
Sequence of UniProt Q13043 (Q13043 whole entry): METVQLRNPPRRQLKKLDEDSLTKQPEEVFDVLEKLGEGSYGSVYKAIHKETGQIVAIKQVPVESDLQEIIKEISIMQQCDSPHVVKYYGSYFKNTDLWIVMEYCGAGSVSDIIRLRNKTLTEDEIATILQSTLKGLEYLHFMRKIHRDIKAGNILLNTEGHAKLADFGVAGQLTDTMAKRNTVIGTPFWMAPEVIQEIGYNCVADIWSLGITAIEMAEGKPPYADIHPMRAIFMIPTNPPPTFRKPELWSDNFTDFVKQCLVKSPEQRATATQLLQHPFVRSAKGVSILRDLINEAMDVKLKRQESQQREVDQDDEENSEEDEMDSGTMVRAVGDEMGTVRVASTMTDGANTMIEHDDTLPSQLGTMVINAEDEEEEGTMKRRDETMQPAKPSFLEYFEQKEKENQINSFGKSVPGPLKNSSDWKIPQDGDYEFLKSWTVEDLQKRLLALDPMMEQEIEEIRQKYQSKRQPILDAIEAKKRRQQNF
Sequence of UniProt Q13523 (Q13523 whole entry): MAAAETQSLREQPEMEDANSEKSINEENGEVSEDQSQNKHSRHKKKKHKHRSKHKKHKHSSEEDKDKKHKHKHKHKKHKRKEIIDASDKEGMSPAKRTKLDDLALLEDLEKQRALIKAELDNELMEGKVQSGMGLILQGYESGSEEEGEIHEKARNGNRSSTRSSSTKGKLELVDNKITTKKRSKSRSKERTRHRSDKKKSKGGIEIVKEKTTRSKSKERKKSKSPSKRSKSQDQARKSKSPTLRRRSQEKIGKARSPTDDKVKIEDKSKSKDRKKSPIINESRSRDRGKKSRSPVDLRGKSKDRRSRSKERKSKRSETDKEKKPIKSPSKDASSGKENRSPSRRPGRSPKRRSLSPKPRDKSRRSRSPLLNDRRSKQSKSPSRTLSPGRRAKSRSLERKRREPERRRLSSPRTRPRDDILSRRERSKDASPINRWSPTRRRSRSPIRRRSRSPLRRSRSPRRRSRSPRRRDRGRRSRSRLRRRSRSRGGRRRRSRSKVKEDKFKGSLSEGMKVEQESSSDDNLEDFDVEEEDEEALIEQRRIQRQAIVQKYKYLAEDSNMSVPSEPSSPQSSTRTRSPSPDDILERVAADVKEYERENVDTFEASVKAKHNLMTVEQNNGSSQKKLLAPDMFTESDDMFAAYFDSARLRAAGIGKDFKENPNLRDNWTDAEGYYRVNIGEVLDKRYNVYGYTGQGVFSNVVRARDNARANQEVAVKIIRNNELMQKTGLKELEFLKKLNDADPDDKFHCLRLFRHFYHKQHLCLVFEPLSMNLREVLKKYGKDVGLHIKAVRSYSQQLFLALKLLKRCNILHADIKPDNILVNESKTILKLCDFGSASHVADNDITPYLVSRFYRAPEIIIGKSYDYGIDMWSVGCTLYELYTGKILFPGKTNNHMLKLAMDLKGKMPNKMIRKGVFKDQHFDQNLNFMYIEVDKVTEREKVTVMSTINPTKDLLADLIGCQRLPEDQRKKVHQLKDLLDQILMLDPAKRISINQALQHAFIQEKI
Sequence of UniProt Q8NEB9 (Q8NEB9 whole entry): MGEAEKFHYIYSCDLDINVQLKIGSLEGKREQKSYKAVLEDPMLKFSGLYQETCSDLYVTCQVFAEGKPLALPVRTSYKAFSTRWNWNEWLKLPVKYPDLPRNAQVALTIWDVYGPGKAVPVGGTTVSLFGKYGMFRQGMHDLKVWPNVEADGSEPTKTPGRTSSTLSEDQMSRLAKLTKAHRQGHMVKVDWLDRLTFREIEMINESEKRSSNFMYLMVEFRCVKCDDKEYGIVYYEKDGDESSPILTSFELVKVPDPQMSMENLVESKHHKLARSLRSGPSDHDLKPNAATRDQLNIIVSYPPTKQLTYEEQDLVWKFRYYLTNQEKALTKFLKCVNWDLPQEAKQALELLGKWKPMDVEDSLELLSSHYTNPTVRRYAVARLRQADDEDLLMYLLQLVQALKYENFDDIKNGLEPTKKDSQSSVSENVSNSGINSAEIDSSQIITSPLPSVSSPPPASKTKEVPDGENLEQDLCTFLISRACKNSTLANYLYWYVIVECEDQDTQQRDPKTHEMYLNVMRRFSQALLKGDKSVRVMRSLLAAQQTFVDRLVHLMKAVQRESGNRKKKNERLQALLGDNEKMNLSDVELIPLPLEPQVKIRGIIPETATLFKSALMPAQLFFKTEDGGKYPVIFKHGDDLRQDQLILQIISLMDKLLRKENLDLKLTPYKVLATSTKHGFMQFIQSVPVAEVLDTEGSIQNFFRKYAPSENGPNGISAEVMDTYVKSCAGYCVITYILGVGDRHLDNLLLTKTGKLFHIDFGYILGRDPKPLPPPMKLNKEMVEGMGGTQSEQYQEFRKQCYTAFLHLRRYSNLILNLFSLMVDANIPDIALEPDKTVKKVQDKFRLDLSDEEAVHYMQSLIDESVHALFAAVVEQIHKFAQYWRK
Sequence of UniProt P31321 (P31321 whole entry): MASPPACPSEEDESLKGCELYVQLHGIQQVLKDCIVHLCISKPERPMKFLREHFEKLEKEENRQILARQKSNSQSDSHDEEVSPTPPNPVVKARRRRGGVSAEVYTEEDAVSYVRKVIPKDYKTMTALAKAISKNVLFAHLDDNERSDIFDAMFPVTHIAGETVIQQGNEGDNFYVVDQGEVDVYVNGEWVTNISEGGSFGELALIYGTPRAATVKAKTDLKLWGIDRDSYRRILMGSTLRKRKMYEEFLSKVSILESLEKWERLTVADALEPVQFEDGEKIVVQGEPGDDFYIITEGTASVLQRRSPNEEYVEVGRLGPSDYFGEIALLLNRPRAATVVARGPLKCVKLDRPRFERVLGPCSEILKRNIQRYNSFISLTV
Sequence of UniProt O75676 (O75676 whole entry, looked up): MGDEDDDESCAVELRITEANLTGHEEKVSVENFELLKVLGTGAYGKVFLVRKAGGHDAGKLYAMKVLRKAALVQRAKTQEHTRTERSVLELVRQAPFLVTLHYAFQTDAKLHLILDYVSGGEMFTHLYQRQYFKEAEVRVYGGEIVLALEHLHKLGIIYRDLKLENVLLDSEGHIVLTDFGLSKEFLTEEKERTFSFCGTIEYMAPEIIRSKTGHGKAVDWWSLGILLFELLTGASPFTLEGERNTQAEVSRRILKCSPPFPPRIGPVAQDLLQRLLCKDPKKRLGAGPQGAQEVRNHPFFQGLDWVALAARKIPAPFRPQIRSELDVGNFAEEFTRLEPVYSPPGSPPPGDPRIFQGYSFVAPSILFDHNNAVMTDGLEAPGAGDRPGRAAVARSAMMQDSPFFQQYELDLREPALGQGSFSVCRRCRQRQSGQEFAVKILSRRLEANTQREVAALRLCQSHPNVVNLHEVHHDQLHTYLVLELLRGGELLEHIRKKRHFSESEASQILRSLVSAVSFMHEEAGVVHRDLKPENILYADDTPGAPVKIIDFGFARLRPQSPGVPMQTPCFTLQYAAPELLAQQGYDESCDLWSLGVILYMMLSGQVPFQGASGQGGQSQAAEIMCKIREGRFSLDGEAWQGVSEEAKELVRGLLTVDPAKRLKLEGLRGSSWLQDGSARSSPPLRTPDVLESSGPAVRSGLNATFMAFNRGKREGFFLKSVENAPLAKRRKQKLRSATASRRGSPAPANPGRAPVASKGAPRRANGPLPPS

| Target | log2 fold change |
| --- | --- |
| ULK1 (peptide sequence: LFLQQIAGAMR, peptide start residue: 117) (UniProt O75385) | -1.62 |
| USP8 (peptide sequence: SYSSPDITQAIQEEEKR, peptide start residue: 716) (UniProt P40818) | 1.8 |
| PRPF4B (peptide sequence: QHLCLVFEPLSMNLR, peptide start residue: 761) (UniProt Q13523) | -0.779 |
| TAOK2 (peptide sequence: ERPPTVIMDLIQR, peptide start residue: 284) (UniProt Q9UL54) | -2.3 |
| RPS6KA4 (peptide sequence: VLGTGAYGK, peptide start residue: 54) (UniProt O75676) | -0.533 |
| PRKACB (peptide sequence: QIEHTLNEK, peptide start residue: 85) (UniProt P22694) | 1.81 |
| UniProt Q8NEB9 (peptide sequence: SALMPAQLFFK, peptide start residue: 614) | -0.384 |
| UniProt Q13043 (peptide sequence: ATATQLLQHPFVR, peptide start residue: 270) | -3.53 |
| PRKAR1B (peptide sequence: NVLFAHLDDNER, peptide start residue: 135) (UniProt P31321) | 1.02 |
| GEMIN5 (peptide sequence: MLSTFKELFSEK, peptide start residue: 1352) (UniProt Q8TEQ6) | -1 |
